Compounds with a hit are over-represented: about 1.1% of the library has one in this group of screens.
Vaccinia Venus: vaccinia inhibition (Venus reporter); Vaccinia virus Venus reporter expression, fluorescence; Potency, µM (series often up to 36.5 µM), for the others: top-dose activity change, negative = inhibition, most hits filed as inhibitors; hit rate 0.46% among 330,000; AID 720580; calls by dose curve; tested in A549 cells; further: nearly all actives have a fitted effect of over 30% in size
AmpC no deterg: AmpC beta-lactamase inhibition without detergent | hit rate 0.52% among 330,000 | AmpC nitrocefin hydrolysis, absorbance 480 nm, 0.0001% Triton | Potency, µM (top dose mostly 57.1 µM), for inactives: at the top dose activity change, negative = inhibition, actives largely listed as inhibitors;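 further: plate controls were no compound for no effect and no enzyme for full effect; nearly all actives have a fitted effect of over 20% in size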
Target sequence (P00811 whole entry, looked up): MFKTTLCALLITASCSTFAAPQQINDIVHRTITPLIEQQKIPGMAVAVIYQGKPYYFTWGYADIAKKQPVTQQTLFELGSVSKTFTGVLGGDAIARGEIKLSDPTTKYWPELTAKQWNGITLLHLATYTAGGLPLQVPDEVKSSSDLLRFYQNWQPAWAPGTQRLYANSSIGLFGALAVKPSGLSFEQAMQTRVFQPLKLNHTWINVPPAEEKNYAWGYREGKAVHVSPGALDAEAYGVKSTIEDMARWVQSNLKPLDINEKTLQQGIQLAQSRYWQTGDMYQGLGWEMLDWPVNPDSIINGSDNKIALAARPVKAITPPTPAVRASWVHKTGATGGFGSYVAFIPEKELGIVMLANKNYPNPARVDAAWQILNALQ
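20 mM phosphate pH 7.0 + 0.01% (detergent screen) or 0.0001% Triton X-100; 5.3 nM AmpC reagent; cpd preinc 15 min RT; nitrocefin (800 uM stock) to start; A480 q20 s × 4 min; Activity was normalised to no-enzyme and no-compound control wells.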
AmpC inh detg: AmpC beta-lactamase inhibition with detergent present. AID 485294. AmpC hydrolysis of nitrocefin, absorbance 480 nm, 0.01% Triton. Potency, µM (highest dose often 114 µM), for inactives: top-dose activity change, negative = inhibition, usual class: inhibitors. hit rate 0.041% among 370,000. P00811;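 further: 0% = no-compound wells and -100% = no-enzyme wells; nearly all actives have a fitted effect of over 25% in size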
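20 mM phosphate pH 7.0 + 0.01% (detergent screen) or 0.0001% Triton X-100; 5.3 nM AmpC reagent; cpd preinc 15 min RT; nitrocefin (800 uM stock) to start; A480 q20 s × 4 min; Activity was normalised to no-enzyme and no-compound control wells.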
VACV mCherry inh: inhibitors of vaccinia virus infection (mCherry reporter signal). Vaccinia virus mCherry reporter infection, fluorescence. Potency, µM (series often up to 36.5 µM), inactives show top-dose activity change, negative = inhibition, actives largely listed as inhibitors. hit rate 0.63% among 310,000; calls by dose curve; tested in A549 cells; further: nearly all actives have a fitted effect of over 35% in size
Starred values were filed as active, the others as inactive. Unless noted, the call rests on the fitted dose curve; in most records, active means well fitted curve in the direction sought with a large enough effect; inconclusive means small, poorly fitted or top-dose-only effect, or another doubt; inactive means no such curve, though single readings can be large; an effect the other way counts as inactive or inconclusive. Unless noted, on the % scale 0 is the no-effect control and ±100 the full control effect; potency means the concentration at half of the fitted maximal effect.

For C/C(=N\NC(N)=S)C1C2C3CC4C5CC(C42)C1C53 (stereo unspecified) the results were Vaccinia Venus inconclusive, AmpC no deterg -22.1%, AmpC inh detg 7.3% and VACV mCherry inh 11.2µM*.
For Cc1c(C(=O)N(C)C2CCOC2)sc2ncnc(NCc3ccc4c(c3)OCO4)c12 (stereo unspecified) the results were Vaccinia Venus 5.3% and VACV mCherry inh -12.1%.
Screening CC(=O)OC(C)(C)/C=C/C(=O)C(C)(O)C1[C@H](O)C[C@@]2(C)C3CC=C4C(CC[C@@H](O)C4(C)C)[C@]3(CO)C(=O)C[C@]12C (stereo partly specified) returned Vaccinia Venus 35.5µM*, AmpC no deterg 12.6%, AmpC inh detg -10.0% and VACV mCherry inh 7.08µM*.
Screening O=P(CCCCCCCCCP(=O)(c1ccccc1)c1ccccc1)(c1ccccc1)c1ccccc1 returned Vaccinia Venus 15.8µM*, AmpC no deterg 61.5%, AmpC inh detg -2.4% and VACV mCherry inh inconclusive.
Screening CCOC(=O)c1sc(NC(=O)Nc2ccccc2Cl)cc1C returned Vaccinia Venus 10µM*, AmpC no deterg -33.2%, AmpC inh detg inconclusive and VACV mCherry inh inconclusive.
c1ccc(-c2nc(NCc3ccco3)c3ccccc3n2)nc1 was read as Vaccinia Venus 11.2µM*, AmpC no deterg -6.6%, AmpC inh detg inconclusive and VACV mCherry inh inconclusive.
Screening Cc1sc2ncnc(N/N=C/c3ccc(O)cc3)c2c1C returned Vaccinia Venus -26.2%, AmpC no deterg -14.0%, AmpC inh detg -4.3% and VACV mCherry inh inconclusive.
`CCCc1c(C(=O)N/N=C(\C)c2ccccc2O)nnn1-c1nonc1N` gave Vaccinia Venus -16.6% and VACV mCherry inh inconclusive.
For CCOC(=O)N1c2ccccc2Sc2ccccc21 the results were Vaccinia Venus -25.9%, AmpC no deterg -4.1%, AmpC inh detg 1.5% and VACV mCherry inh inactive.
For Cc1ccc(C(=O)OC2OC(=O)C(Cl)=C2N2CCOCC2)cc1 (stereo unspecified) the results were Vaccinia Venus -7.6%, AmpC no deterg -49.2%, AmpC inh detg 11.2µM* and VACV mCherry inh inactive.
Screening Fc1ccc(NC(=S)NC2CCN(Cc3ccccc3)CC2)cc1 returned Vaccinia Venus -19.3%, AmpC no deterg -20.1%, AmpC inh detg -6.0% and VACV mCherry inh -10.2%.
CCn1nc(C)c(CN2Cc3ccccc3OC(c3ccccc3OC)C2)c1C (stereo unspecified) was read as Vaccinia Venus -4.7% and VACV mCherry inh -12.7%.
`Cc1ccc(-c2nc(CS(=O)(=O)CC(=O)N3CC(C)CC(C)C3)c(C)o2)cc1` (stereo unspecified) gave Vaccinia Venus -11.0%, AmpC no deterg 39.8µM*, AmpC inh detg -3.1% and VACV mCherry inh -15.7%.
For CCS(=O)(=O)NCc1c(C)ncc2c1CCN(C(=O)c1ccc(F)cc1)C2 the results were Vaccinia Venus -22.1% and VACV mCherry inh -27.4%.
For CC(Oc1ccc(Br)cc1)C(=O)Nc1nc(-c2ccccn2)cs1 (stereo unspecified) the results were Vaccinia Venus inconclusive, AmpC no deterg 272.6%, AmpC inh detg 6.6% and VACV mCherry inh 12.6µM*.
CCCCOC(=O)c1[nH]c2c(c1C)C(=O)CC(c1cc(OC)c(OC)c(OC)c1)C2 (stereo unspecified) was read as Vaccinia Venus -26.7%, AmpC no deterg 31.6µM*, AmpC inh detg inconclusive and VACV mCherry inh inconclusive.
Nc1nonc1N/N=C/c1c(O)ccc2ccccc12 was read as Vaccinia Venus -24.9%, AmpC no deterg -32.9%, AmpC inh detg -10.3% and VACV mCherry inh -28.7%.
`Cc1ccc(C(C)CCN2CCOc3ccc(CN4CCOCC4)cc3C2)o1` (stereo unspecified) gave Vaccinia Venus -8.0% and VACV mCherry inh inactive.
For CC(C)(C)C(=O)Nc1ccc(C(=O)N/N=C/c2ccccc2OC(=O)c2ccc(Cl)cc2)cc1 the results were Vaccinia Venus inconclusive, AmpC no deterg -0.2%, AmpC inh detg -20.9% and VACV mCherry inh 7.94µM*.
Screening COC(=O)c1ccc(NC(=S)Nc2ccc3ccccc3c2)cc1 returned Vaccinia Venus -12.1%, AmpC no deterg 0.251µM* and AmpC inh detg -1.0%.
For Nc1cc(Cl)nc(N/N=C/c2c(O)ccc3ccccc23)n1 the results were Vaccinia Venus inconclusive, AmpC no deterg -35.0%, AmpC inh detg -12.1% and VACV mCherry inh 28.2µM*.
`Cc1ccccc1-c1n[nH]c(=S)n1/N=C/C=C/c1ccco1` gave AmpC no deterg 10µM* and AmpC inh detg 3.4%.
Screening COC(=O)[C@@H]1CCCN1C(=O)c1c(OC)cc(=O)n2c1CCN(Cc1ccc3c(c1)OCCO3)CC2 returned Vaccinia Venus -9.4% and VACV mCherry inh -7.1%.
Screening COc1ccccc1CN1CCOc2ccc(CN3CCC(Oc4cccnc4)CC3)cc2C1 returned Vaccinia Venus 1.9% and VACV mCherry inh -19.6%.
Screening Nc1ccc(-c2cnc(N)c(C(=O)c3cccnc3)n2)cn1 returned Vaccinia Venus 10µM* and VACV mCherry inh inconclusive.
For COc1cc2nc(N3CCNCC3)nc(N)c2cc1OC the results were AmpC no deterg -49.8% and AmpC inh detg inconclusive.
For COCC(=O)Nc1cc(C(=O)N2CCSCC2)cc2nc(-c3ccccc3)n(C)c12 the results were Vaccinia Venus -12.3% and VACV mCherry inh -0.2%.
For COc1cc2nc(N3CCCN(C)CC3)nc(NC3CCCCC3)c2cc1OC the results were Vaccinia Venus inconclusive and VACV mCherry inh -19.2%.
`Cc1cccc(CNC(=O)c2c3n(c(C)cc2=O)-c2ccccc2SC(c2ccsc2)C3)n1` (stereo unspecified) gave Vaccinia Venus -10.9% and VACV mCherry inh inactive.
Cc1cccc(NC(=O)c2ccccc2NC(=O)c2ccco2)c1 was read as AmpC no deterg 6.31µM* and AmpC inh detg -0.1%.
CCCn1nc2cc(C(=O)NC3CCc4ccccc43)ccc2c1OCC (stereo unspecified) was read as Vaccinia Venus -12.0%, AmpC no deterg 0.282µM*, AmpC inh detg -1.1% and VACV mCherry inh -7.1%.
For CCO[C@H]1[C@H](NC(=O)c2cccnc2)c2ccccc2C12CCN(C(=O)c1ccoc1)CC2 the results were Vaccinia Venus 6.4% and VACV mCherry inh -2.8%.
Cc1nc(NCC(=O)c2c[nH]c3ccccc23)sc1C was read as Vaccinia Venus -26.5% and VACV mCherry inh -21.1%.
For Clc1ccc(SCc2csc(N3CCOCC3)n2)cc1 the results were Vaccinia Venus -15.5%, AmpC no deterg 13.8%, AmpC inh detg -7.2% and VACV mCherry inh -3.0%.
COc1ccccc1-n1cc(CN2CCC3(CCC(CNC(=O)c4ccccc4)O3)CC2)cn1 (stereo unspecified) was read as Vaccinia Venus 0.8% and VACV mCherry inh inactive.
Screening CC1(C)N=C(N)N=C(N)N1c1ccccc1 returned Vaccinia Venus inconclusive, AmpC no deterg -5.6% and AmpC inh detg 1.4%.
`Cc1ccc(-c2nnc(SC(C)C(=O)NCc3ccco3)n2C)cc1` (stereo unspecified) gave Vaccinia Venus -21.5% and VACV mCherry inh inactive.
For Oc1c(C(Nc2ccccn2)c2ccccn2)ccc2cccnc12 (stereo unspecified) the results were Vaccinia Venus 10µM*, AmpC no deterg 13.0%, AmpC inh detg inconclusive and VACV mCherry inh inconclusive.
